Only some compounds are listed: those with a hit (about 10% of all), similar ones and a draw of the others.
HPGD block – HPGD (human) dehydrogenase inhibition; P15428; AID 894; hit rate 4.3% among 150,000; Potency, µM, for the others: top-dose activity change, negative = inhibition, actives largely listed as inhibitors; purified HPGD, NADH fluorescence kinetic, PGE2 substrate; also: potency is read from the fitted curve at half-maximal effect
Target sequence (P15428 whole entry, looked up): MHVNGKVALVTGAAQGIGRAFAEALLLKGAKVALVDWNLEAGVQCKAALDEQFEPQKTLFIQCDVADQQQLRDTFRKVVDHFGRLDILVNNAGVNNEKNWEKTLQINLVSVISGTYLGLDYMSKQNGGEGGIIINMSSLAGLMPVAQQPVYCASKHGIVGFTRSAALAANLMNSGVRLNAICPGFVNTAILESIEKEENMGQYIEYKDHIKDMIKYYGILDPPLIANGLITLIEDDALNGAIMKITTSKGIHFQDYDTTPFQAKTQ
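NADH formation kinetics: reaction with 30 uM PGE2 and 1 mM NAD+ (final), 20 nM enzyme, Tris-HCl pH 8 with Tween 20, after 15 min compound preincubation at room temperature. Fluorescence change, last versus first of five reads.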
KinaseGlo FLuc – counter-screen: inhibitors of Kinase-Glo firefly luciferase; Q27757; Potency, µM (top dose mostly 38.3 µM), for inactives: at the highest dose activity change, negative = inhibition, most hits filed as inhibitors; Kinase-Glo luciferase, ATP luminescence, 8 min; hit rate 0.28% among 200,000; AID 1379; active = well fitted inhibition curve with a large enough effect; inconclusive = small, poorly fitted or top-dose-only effect; also: potency is read from the fitted curve at half-maximal effect; nearly all actives have a fitted effect of over 60% in size
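Light output from Kinase-Glo luciferase with luciferin and 10 uM ATP in 50 mM imidazole pH 7.2, KCl, MgCl2, Tween 20, BSA; compound pin-delivered, 8-min ambient incubation, then luminescence read.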
IMPase inh – cell-permeable inhibitors of inositol monophosphatase (IMPase) | P97697 | CHO-M1 cells, IP1 accumulation, HTRF TR-FRET ratio | inhibition (IP1 accumulation), % at 46.1 µM | 120,000 tested, under 10 active; active = well fitted curve in the direction sought with a large enough effect in the signal ratio, not every such curve was filed as active; inconclusive = small, poorly fitted or top-dose-only effect, or a change in a side signal; inactive = no such curve, though single readings can be large or run the other way; the % refers to the signal ratio;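 also: cells stimulated with carbachol in lithium chloride buffer; plate controls were DMSO basal wells for no effect and reference inhibitor wells for full effect; higher means more IMPase inhibition seen as more IP1 and lower FRET ratio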
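Cellular IMPase inhibition is scored as a rise in cytosolic IP1, detected by competitive TR-FRET between d2-labelled IP1 and a europium anti-IP1 antibody. M1-expressing CHO cells were stimulated with carbachol for 30 min at 37C, with lithium (50 mM LiCl) present in the buffer.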
ALDH1A1 inh – inhibitors of human aldehyde dehydrogenase 1A1 | P00352 | Purified ALDH1A1, NADH fluorescence, propionaldehyde substrate | Potency, µM (top dose mostly 75.3 µM), without a hit: at the top dose activity, negative = inhibition, usual class: inhibitors | hit rate 7.3% among 220,000 | AID 1030;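 also: potency is read from the fitted curve at half-maximal effect; plate controls were no enzyme wells and a reference inhibitor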
Target sequence (P00352 whole entry, looked up): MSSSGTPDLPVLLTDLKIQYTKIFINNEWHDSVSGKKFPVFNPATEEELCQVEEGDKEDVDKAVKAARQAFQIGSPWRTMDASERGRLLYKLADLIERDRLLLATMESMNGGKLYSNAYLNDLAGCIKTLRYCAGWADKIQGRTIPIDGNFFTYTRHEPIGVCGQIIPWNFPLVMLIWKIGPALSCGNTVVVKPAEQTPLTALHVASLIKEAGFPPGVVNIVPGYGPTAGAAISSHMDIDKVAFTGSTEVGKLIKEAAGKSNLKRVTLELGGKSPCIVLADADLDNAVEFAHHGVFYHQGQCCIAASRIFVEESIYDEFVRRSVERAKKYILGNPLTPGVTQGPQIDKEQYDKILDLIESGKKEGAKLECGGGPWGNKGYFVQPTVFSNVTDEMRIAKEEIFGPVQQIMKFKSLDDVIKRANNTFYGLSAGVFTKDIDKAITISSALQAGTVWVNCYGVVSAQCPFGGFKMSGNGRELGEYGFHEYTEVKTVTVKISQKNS
Lamin A splicing – changes lamin A minigene splicing in HeLa cells; Potency, µM (doses to about 46.1 µM), for the others: top-dose ratio change, negative = inhibition, hits mostly inhibitors; hit rate 0.01% among 200,000; HeLa LMNA splicing GFP/RFP minigene ratio, 48 h; active = well fitted inhibition curve with a large enough effect in the signal ratio, with a control signal flat, not every such curve was filed as active; inconclusive = small, poorly fitted or top-dose-only effect, or effect the other way, or a change in a side signal; the % refers to the signal ratio; also: potency is read from the fitted curve at half-maximal effect
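Read-out is the ratio of GFP to DsRed2 object intensity, acquired by 488 nm laser-scanning cytometry on HeLa lamin A-EGFP minigene reporter cells. Compound incubation 48 hrs at 37 °C in Opti-MEM with 2% FBS; DMSO 0.5% final.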
PNC assembly inh – blocks assembly of the perinucleolar compartment. AID 2417. PC3M PTB-GFP, PNC prevalence imaging, 16 h; stronger effect = lower value. hit rate 3.1% among 140,000. activity change (PNC), negative = inhibition, % at 10 µM;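 active = readout at or below -70, meaning at least 70% loss of cells showing the perinucleolar compartment, a nuclear body marking cancer cells; inconclusive = readout between -30 and a set limit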;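 also: plate controls were DMSO wells for no effect and camptothecin positive control wells for full effect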
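Read-out is percentage of cells bearing a perinucleolar compartment, from automated 20x imaging of fixed, Hoechst-stained PC3M PTB-GFP cells. Cells were seeded 4 h, then exposed 16 h to compound (23 nl of library stock) in duplicate plates.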
Active calls of the source: *; [ ] = remark or other dose. Unless noted, calls follow the shape of the dose curve; as a rule, active = well fitted inhibition curve with a large enough effect (not every such curve was filed as active); inconclusive = small, poorly fitted or top-dose-only effect, or another doubt; inactive = no such curve, though single readings can be large or run the other way. Unless noted, % is scaled to controls: 0 for no effect and ±100 for the full control effect.

For Cc1ccc(C(=O)CCC(=O)N2CCN(C(=O)c3ccco3)CC2)cc1 the results were KinaseGlo FLuc 1.1%, ALDH1A1 inh 22.4µM* and Lamin A splicing 4.1%[46 µM].
CCCN1C(=O)/C(=C/c2cc(C)n(C)c2C)SC1=Nc1ccc(OCC)cc1 was read as HPGD block -10.9%, KinaseGlo FLuc -0.7%, IMPase inh 7.2, ALDH1A1 inh 3.16µM*, Lamin A splicing 0.0% and PNC assembly inh -26.4.
`CCCn1c2ccccc2c2nnc(SCC(=O)Nc3ncccn3)nc21` gave HPGD block -37.7%, KinaseGlo FLuc -8.1%, IMPase inh 2.5, ALDH1A1 inh 7.08µM*, Lamin A splicing -1.9% and PNC assembly inh inconclusive.
Screening Cc1cccc(NNC(N)=S)c1 returned KinaseGlo FLuc 5.6% and ALDH1A1 inh 8.91µM*.
`CCc1ccc(NC(=O)CSc2nc(=O)n(Cc3cccnc3)c3c2CCC3)cc1` gave Lamin A splicing -24.9%[46 µM].
`O=C(CSc1nc2cc(Cl)ccc2o1)NCCc1ccccc1` gave IMPase inh 6.5, ALDH1A1 inh 1.7%, Lamin A splicing inconclusive and PNC assembly inh -25.0.
`O=C(NCc1cccnc1)C(=O)NCC(c1ccco1)N1CCN(c2ccccc2F)CC1` (stereo not given) gave HPGD block -11.1%, KinaseGlo FLuc 1.2%, ALDH1A1 inh 11.2µM*, Lamin A splicing inconclusive and PNC assembly inh inconclusive.
For Cc1ccc(NC(=O)C(=O)NCc2ccc(Cl)cc2)cc1 the results were IMPase inh -2.3.
COc1cccc(CC(NC(C)=O)C(=O)NC2CCN(c3nnnn3-c3ccccc3)CC2)c1OC (stereo not given) was read as KinaseGlo FLuc 6.0%, ALDH1A1 inh inconclusive and Lamin A splicing -6.2%[46 µM].
CC1=Nc2ccccc2N=C(NC(=O)CSc2nnnn2-c2ccccc2)C1c1ccccc1 (stereo not given) was read as HPGD block -14.3%, KinaseGlo FLuc 0.9%, IMPase inh 4.1, ALDH1A1 inh 4.47µM*, Lamin A splicing inconclusive and PNC assembly inh inconclusive.
Screening CCN(CC)c1ccc(C=C2C(=O)OC3(CCCCC3)OC2=O)cc1 returned KinaseGlo FLuc -1.3%, ALDH1A1 inh 0.178µM* and Lamin A splicing inconclusive.
Screening CC(C)=CCC/C(C)=C/CO/N=C1/C[C@@H](O)[C@@H](O)[C@@H]2[C@@H]3C(=O)N(Cc4ccc5c(c4)OCO5)C(=O)[C@H]3CC[C@@H]12 returned ALDH1A1 inh -5.1%[13.5 µM].
COc1ccccc1NC(=O)C1C2C=CC(O2)C1C(=O)O (stereo not given) was read as HPGD block -11.1%, KinaseGlo FLuc -3.1%, IMPase inh 4.4[9.22 µM], ALDH1A1 inh inconclusive, Lamin A splicing 8.4% and PNC assembly inh -10.8.
For O=C(NCC1CCCO1)c1nn2cccnc2c1Cl (stereo not given) the results were HPGD block 25.1µM*, KinaseGlo FLuc -2.3%, IMPase inh -12.6, ALDH1A1 inh -5.8%, Lamin A splicing -5.0% and PNC assembly inh -9.6.
COc1ccc(OC)c(Nc2nc3ccccc3nc2-n2nc(C)cc2C)c1 was read as IMPase inh -0.9.
For Cc1cc(Nc2ccccc2F)n2nc(C)nc2n1 the results were HPGD block -15.8%, KinaseGlo FLuc 0.6%, ALDH1A1 inh 4.1%, Lamin A splicing 14.3% and PNC assembly inh -15.2.
For CS(=O)(=O)N(CC(=O)Nc1ccccc1C(=O)N1CCCC1)c1cccc([N+](=O)[O-])c1 the results were KinaseGlo FLuc -0.5%, ALDH1A1 inh 15.8µM* and Lamin A splicing -13.8%[46 µM].
For O=C(CCl)N(c1ccccc1)C1CCS(=O)(=O)C1 (stereo not given) the results were HPGD block -1.4%, KinaseGlo FLuc 5.8%, IMPase inh 0.3, ALDH1A1 inh 0.0631µM*, Lamin A splicing inconclusive and PNC assembly inh 0.4.
Screening CCCCNC(=O)N1CCN(C(=O)c2ccco2)CC1 returned KinaseGlo FLuc 1.8%, ALDH1A1 inh 0.2% and Lamin A splicing -13.0%[46 µM].
`Cc1noc(C)c1COC(=O)c1cc(F)c(F)cc1Cl` gave HPGD block -9.8%, KinaseGlo FLuc -3.5%, IMPase inh 2.9, ALDH1A1 inh 2.6%, Lamin A splicing 9.6% and PNC assembly inh -16.2.
Screening c1ccc(CC2CCN(c3nnnn3-c3ccccc3)CC2)cc1 returned HPGD block -21.0%, KinaseGlo FLuc 0.7%, IMPase inh -0.6, ALDH1A1 inh 8.91µM*, Lamin A splicing inconclusive and PNC assembly inh -10.5.
Cc1ccc(S(=O)(=O)NC2CCCc3ccccc32)cc1C (stereo not given) was read as HPGD block -21.4%, KinaseGlo FLuc 15.0%, IMPase inh -3.8, ALDH1A1 inh 10µM*, Lamin A splicing 4.0% and PNC assembly inh -17.6.
For Clc1ccc(SCc2nc3ccccc3[nH]2)cc1 the results were HPGD block -24.8%, KinaseGlo FLuc -19.7%, IMPase inh 3.0, ALDH1A1 inh -7.1%, Lamin A splicing 16.3% and PNC assembly inh 10.8.
`CCOc1ccccc1CNC(=O)c1nc(-c2ccc(Cl)cc2)n2c1CCCCC2` gave Lamin A splicing -4.5%[46 µM].
CCN(CC)S(=O)(=O)c1ccc(C(=O)NCCc2cc3c(OC)ccc(OC)c3[nH]c2=O)cc1 was read as HPGD block -4.8%, KinaseGlo FLuc 2.0%, IMPase inh 3.8, ALDH1A1 inh inconclusive, Lamin A splicing 2.3% and PNC assembly inh inconclusive.
For COc1ccc(-c2ccc(C(c3c(C)[nH][nH]c3=O)c3c(C)[nH][nH]c3=O)o2)c([N+](=O)[O-])c1 the results were KinaseGlo FLuc -1.8%, ALDH1A1 inh 10µM* and Lamin A splicing inconclusive.
Screening COc1ccccc1N1CCN(C(CNS(=O)(=O)c2ccccc2)c2cccnc2)CC1 (stereo not given) returned HPGD block -3.0%, KinaseGlo FLuc 14.8%, IMPase inh -5.5, ALDH1A1 inh 20µM*, Lamin A splicing 5.7% and PNC assembly inh 31.5.
`COc1ccc(S(=O)(=O)NCCc2csc(-c3ccc(F)cc3)n2)cc1` gave Lamin A splicing -7.5%[46 µM].
`O=C(c1csc2c1CCCCC2)N1CCN(c2ncccn2)CC1` gave HPGD block -12.4%, KinaseGlo FLuc -3.3%, IMPase inh 9.1, ALDH1A1 inh 20µM*, Lamin A splicing 1.3% and PNC assembly inh 31.9.
`CC(C)CCNC(=O)COc1ccc2c(c1)C(=O)CC(C)(C)O2` gave HPGD block inconclusive, KinaseGlo FLuc -6.0%, IMPase inh -1.5, ALDH1A1 inh inconclusive, Lamin A splicing 2.2% and PNC assembly inh -1.3.
For CCOC(=O)/C=C/CCCC=O the results were HPGD block -5.9%, KinaseGlo FLuc 1.2% and ALDH1A1 inh 6.2%.
Screening CCS(=O)(=O)N1CCN(c2ccc(Cl)cc2[N+](=O)[O-])CC1 returned HPGD block -16.2%, KinaseGlo FLuc 0.8%, IMPase inh -1.0, ALDH1A1 inh 0.1%, Lamin A splicing inconclusive and PNC assembly inh -83.3*.

Source: PubChem BioAssay (National Center for Advancing Translational Sciences (NCATS))
